# Results filed as inconclusive are left out. Values without a mark were called inactive. The source made the active and inactive calls. Calls follow the shape of the full dose curve; tested in HEK293 reporter line.
# Assay: qHTS for Inhibitors of the Functional Ribonucleoprotein Complex (vRNP) of Lassa (LASV) Arenavirus: LASV Primary Screen - GLuc reporter signal (AID 1347082); also: nearly all actives have a fitted effect of over 60% in size
# Settings: LASV minigenome vRNP, Gaussia luciferase reporter; series mostly up to 57.5 µM; activity change, negative = inhibition: at the top concentration
# % is scaled to controls: 0 for no effect and ±100 for the full control effect; potency is read from the fitted curve at half-maximal effect.
SMILES,"activity change, negative = inhibition",Potency
Oc1c(Br)cc(Br)c2cccnc12,11.7%,
Cc1cc(C)nc(NS(=O)(=O)c2ccc(N)cc2)n1,12.4%,
CCc1cccc(CC)c1NC(=O)CN(CC(=O)O)CC(=O)O,10.8%,
CC(C(=O)O)c1ccc2c(c1)[nH]c1ccc(Cl)cc12 (stereo unspecified),12%,
Cc1ccc(-c2ccccc2C#N)cc1,-1.64%,
NCCS(=O)(=O)O,,inactive
CC(C)C(=O)Nc1cccc(C(F)(F)F)c1,-0.126%,
Cc1cc(C)c(NC(=O)CN(CC(=O)O)CC(=O)O)c(C)c1Br,-0.239%,
NCCCNCCSP(=O)(O)O,,inactive
N#CC1(c2ccc(F)cc2)CCC(=O)CC1,4.44%,
OCc1ccc(Cl)cc1Cl,2.46%,
CC(C)C(=O)c1c(C(C)C)nn2ccccc12,,inactive
Nc1ccc(S(=O)(=O)NC(=O)c2ccccc2)cc1,-12.4%,
Nc1nc(-c2ccccc2)c(Br)c(=O)[nH]1,2.66%,
C[C@@H]1O[C@@H](O[C@H]2CC[C@@]3(C)[C@H](CC[C@@H]4[C@H]3C[C@@H](O)[C@]3(C)[C@@H](C5=CC(=O)OC5)CC[C@]43O)C2)C[C@H](O)[C@@H]1O[C@H]1C[C@H](O)[C@H](O[C@H]2C[C@H](O)[C@@H](O)[C@@H](C)O2)[C@H](C)O1 (stereo in doubt),,559 nM (active)
CCOC(N)=O,-1.53%,
C[N+](C)(CCOc1ccccc1)Cc1cccs1,-7.99%,
CC[N+](CC)(CCNC(=O)C(=O)NCC[N+](CC)(CC)Cc1ccccc1Cl)Cc1ccccc1Cl,-4.65%,
NC(=O)c1ncn([C@@H]2O[C@H](CO)[C@@H](O)[C@H]2O)c1O,,inactive

SMILES,"activity change, negative = inhibition",Potency
CC1(COc2ccc(CC3SC(=O)NC3=O)cc2)CCCCC1 (stereo unspecified),-1.68%,
COc1cc2c3cc1Oc1cc(ccc1O)C[C@@H]1c4c(cc(OC)c(O)c4Oc4ccc(cc4)C[C@@H]3N(C)CC2)CC[N+]1(C)C,9.76%,
CC(C)CN(C[C@@H](O)[C@H](Cc1ccccc1)NC(=O)O[C@H]1CO[C@H]2OCC[C@H]21)S(=O)(=O)c1ccc(N)cc1,-29.3%,
NC(CS)C(=O)O (stereo unspecified),3.97%,
Nc1ncnc2c1ncn2[C@@H]1O[C@H](CO)[C@@H](O)[C@H]1O,,inactive
C[C@@H]1CN(c2c(F)c(F)c3c(=O)c(C(=O)O)cn(C4CC4)c3c2F)C[C@H](C)N1,7.15% [at 24.7 µM],
CC(C)=CCC/C(C)=C/CO,-0.473%,
COc1ccc(C(=O)CC(=O)c2ccc(C(C)(C)C)cc2)cc1,,inactive
Nc1ccc(O)cc1,3.05%,
CC(C(=O)O)c1cccc(Oc2ccccc2)c1 (stereo unspecified),0.455%,
COC(=O)c1cc(Cl)c(NC(C)=O)cc1OC,4.83%,
CCCCCCCCCCCCCCCC(=O)O,-1.37%,
CC(=O)NO,-5.87%,
C[C@@H]1O[C@@H](OC[C@H]2O[C@@H](Oc3c(-c4ccc(O)c(O)c4)oc4cc(O)cc(O)c4c3=O)[C@H](O)[C@@H](O)[C@@H]2O)[C@H](O)[C@H](O)[C@H]1O,-1.34%,
CC(C)(Oc1ccc(C2CC2(Cl)Cl)cc1)C(=O)O (stereo unspecified),,inactive
CCCCCCCCCCCCCCCC(=O)NCCO,,inactive
NC1CCN(c2nc3c(cc2F)c(=O)c(C(=O)O)cn3-c2ccc(F)cc2F)C1 (stereo unspecified),-0.199%,
CN1Cc2cc(C(=O)N3CCC(C4CCNCC4)CC3)ccc2NC(CC(=O)O)C1=O (stereo unspecified),-6.7%,
CC(O)CCCCn1c(=O)c2c(ncn2C)n(C)c1=O (stereo unspecified),10.3%,

# Assay: qHTS for Inhibitors of the Functional Ribonucleoprotein Complex (vRNP) of Lassa (LASV) Arenavirus: Viability assay - alamar blue signal for LASV Primary Screen (AID 1347083); also: nearly all actives have a fitted effect of over 80% in size
# Settings: cell viability, alamar blue fluorescence (LASV minigenome counter-screen); series mostly up to 57.5 µM; activity change, negative = reduced viability: at the top concentration
SMILES,"activity change, negative = reduced viability",Potency
Oc1c(Br)cc(Br)c2cccnc12,0.577%,
Cc1cc(C)nc(NS(=O)(=O)c2ccc(N)cc2)n1,9.94%,
CCc1cccc(CC)c1NC(=O)CN(CC(=O)O)CC(=O)O,13.7%,
CC(C(=O)O)c1ccc2c(c1)[nH]c1ccc(Cl)cc12 (stereo unspecified),21.1%,
Cc1ccc(-c2ccccc2C#N)cc1,0.343%,
NCCS(=O)(=O)O,,inactive
CC(C)C(=O)Nc1cccc(C(F)(F)F)c1,4.61%,
Cc1cc(C)c(NC(=O)CN(CC(=O)O)CC(=O)O)c(C)c1Br,11.9%,
NCCCNCCSP(=O)(O)O,,inactive
N#CC1(c2ccc(F)cc2)CCC(=O)CC1,-2.99%,
OCc1ccc(Cl)cc1Cl,-0.778%,
CC(C)C(=O)c1c(C(C)C)nn2ccccc12,,inactive
Nc1ccc(S(=O)(=O)NC(=O)c2ccccc2)cc1,-12%,
Nc1nc(-c2ccccc2)c(Br)c(=O)[nH]1,0.844%,
C[C@@H]1O[C@@H](O[C@H]2CC[C@@]3(C)[C@H](CC[C@@H]4[C@H]3C[C@@H](O)[C@]3(C)[C@@H](C5=CC(=O)OC5)CC[C@]43O)C2)C[C@H](O)[C@@H]1O[C@H]1C[C@H](O)[C@H](O[C@H]2C[C@H](O)[C@@H](O)[C@@H](C)O2)[C@H](C)O1 (stereo in doubt),,352 nM (active)
CCOC(N)=O,-2.48%,
C[N+](C)(CCOc1ccccc1)Cc1cccs1,-5.14%,
CC[N+](CC)(CCNC(=O)C(=O)NCC[N+](CC)(CC)Cc1ccccc1Cl)Cc1ccccc1Cl,13.9%,
NC(=O)c1ncn([C@@H]2O[C@H](CO)[C@@H](O)[C@H]2O)c1O,,inactive

SMILES,"activity change, negative = reduced viability",Potency
CC1(COc2ccc(CC3SC(=O)NC3=O)cc2)CCCCC1 (stereo unspecified),-5.66%,
COc1cc2c3cc1Oc1cc(ccc1O)C[C@@H]1c4c(cc(OC)c(O)c4Oc4ccc(cc4)C[C@@H]3N(C)CC2)CC[N+]1(C)C,13%,
CC(C)CN(C[C@@H](O)[C@H](Cc1ccccc1)NC(=O)O[C@H]1CO[C@H]2OCC[C@H]21)S(=O)(=O)c1ccc(N)cc1,-8.55%,
NC(CS)C(=O)O (stereo unspecified),-0.382%,
Nc1ncnc2c1ncn2[C@@H]1O[C@H](CO)[C@@H](O)[C@H]1O,,inactive
C[C@@H]1CN(c2c(F)c(F)c3c(=O)c(C(=O)O)cn(C4CC4)c3c2F)C[C@H](C)N1,1.18% [at 24.7 µM],
CC(C)=CCC/C(C)=C/CO,8.14%,
COc1ccc(C(=O)CC(=O)c2ccc(C(C)(C)C)cc2)cc1,2.01%,
Nc1ccc(O)cc1,-1.58%,
CC(C(=O)O)c1cccc(Oc2ccccc2)c1 (stereo unspecified),8.41%,
COC(=O)c1cc(Cl)c(NC(C)=O)cc1OC,6.35%,
CCCCCCCCCCCCCCCC(=O)O,3.21%,
CC(=O)NO,-0.139%,
C[C@@H]1O[C@@H](OC[C@H]2O[C@@H](Oc3c(-c4ccc(O)c(O)c4)oc4cc(O)cc(O)c4c3=O)[C@H](O)[C@@H](O)[C@@H]2O)[C@H](O)[C@H](O)[C@H]1O,1.66%,
CC(C)(Oc1ccc(C2CC2(Cl)Cl)cc1)C(=O)O (stereo unspecified),,inactive
CCCCCCCCCCCCCCCC(=O)NCCO,,inactive
NC1CCN(c2nc3c(cc2F)c(=O)c(C(=O)O)cn3-c2ccc(F)cc2F)C1 (stereo unspecified),-1.34%,
CN1Cc2cc(C(=O)N3CCC(C4CCNCC4)CC3)ccc2NC(CC(=O)O)C1=O (stereo unspecified),-2.31%,
CC(O)CCCCn1c(=O)c2c(ncn2C)n(C)c1=O (stereo unspecified),-3.79%,
